PubChem BioAssay (Tox21)
Records with an inconclusive call do not appear. The source made the active and inactive calls. Unless noted, calls follow the shape of the full dose curve.

How the values were obtained:
[1] = qHTS assay to identify small molecule agonists of the sonic hedgehog signaling (Shh) pathway (AID 1259368);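 also: NIH/3T3-derived 3T3Gli1-Luc cells carrying a stable Gli1-driven firefly luciferase reporter; series mostly up to about 92 µM; nearly all actives have a fitted effect of over 15% in size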
Procedure, shortened: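 Cells of a mouse NIH/3T3 clone stably expressing luciferase under the Gli1 transcriptional response element are exposed to test chemicals for 24 hr at 37 C. Pathway activation is detected as a rise in luminescence.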

[2] = qHTS assay to identify small molecule antagonists of the sonic hedgehog signaling (Shh) pathway (AID 1259369); also: nearly all actives have a fitted effect of over 45% in size
Procedure, shortened: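 Cells are plated and held 4hr at 37 C, compounds (DMSO) are pinned in, conditioned medium is added to stimulate the pathway, and after 24hr luciferase reagent is added for 30min before luminescence is read.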

[3] = molecular target: Estrogen receptor beta (Homo sapiens) (UniProt Q92731); experiment: qHTS assay to identify small molecule agonists of the estrogen receptor beta (ER-beta) signaling pathway (AID 1259377; active = well fitted activation curve with a large enough effect in the signal ratio in the repeat runs, not every such curve was filed as active; the % refers to the signal ratio)
Procedure, shortened: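 qHTS in ER-beta-UAS-bla HEK293T cells: 6 hr settling, then 16 hr compound at 37C, then LiveBLAzer substrate 2 h at RT before fluorescence reading.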

[4] = molecular target: Estrogen receptor beta (Homo sapiens) (UniProt Q92731); experiment: qHTS assay to identify small molecule antagonists of the estrogen receptor beta (ER-beta) signaling pathway (AID 1259378; active = well fitted inhibition curve with a large enough effect in the signal ratio in the repeat runs, not every such curve was filed as active; the % refers to the signal ratio)
Procedure, shortened: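 ER-beta-UAS-bla HEK293T cells in 2% charcoal-stripped FBS medium treated with compound plus 1nM final 17-beta-estradiol for 16 hr at 37C. Beta-lactamase reporter read by FRET substrate fluorescence after 2 hours at room temperature.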

[5] = qHTS assay to identify small molecule agonists of the androgen receptor (AR) signaling pathway in the presence of an antagonist - cell viability counter screen (AID 1259379; active = well fitted curve in the direction sought with a large enough effect in the repeat runs; an effect the other way counts as inactive or inconclusive;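 also: MDA-kb2 human breast cancer cells carrying an MMTV luciferase reporter; series mostly up to about 92 µM; nearly all actives have a fitted effect of over 25% in size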)
Procedure, shortened: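 Cytotoxicity is assessed by CellTiter-Fluor in MDA-kb2 cells carrying an MMTV-driven luciferase reporter. Cells receive 3.0uM nilutamide plus compounds at 15 concentrations and incubate 16 hr at 37C without CO2 before fluorescence reading.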

[6] = qHTS assay to identify small molecule agonists of the estrogen receptor beta (ER-beta) signaling pathway - cell viability counter screen (AID 1259380; active = well fitted curve in the direction sought with a large enough effect in the repeat runs; an effect the other way counts as inactive or inconclusive; also: nearly all actives have a fitted effect of over 30% in size)
Procedure, shortened: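 Cytotoxicity is measured in parallel with the reporter screen: after 16 hr compound exposure at 37C and a 2 hr LiveBLAzer step, CellTiter-Glo is added to the same ER-beta-UAS-bla HEK293T wells and luminescence read after 30 min.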

[7] = qHTS assay to identify small molecule antagonists of the estrogen receptor beta (ER-beta) signaling pathway - cell viability counter screen (AID 1259382; active = well fitted curve in the direction sought with a large enough effect in the repeat runs; an effect the other way counts as inactive or inconclusive; also: series mostly up to about 92 µM; nearly all actives have a fitted effect of over 55% in size)
Procedure, shortened: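 Cytotoxicity counter screen multiplexed with the beta-lactamase antagonist assay: GripTite HEK293T ER-beta-bla cells were treated 16 hr with test chemicals in the presence of 1nM 17-beta-estradiol, and viability was measured by CellTiter-Glo.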

[8] = qHTS assay to identify small molecule agonists or antagonists of the thyroid stimulating hormone receptor (TSHR) signaling pathway - wild type cell line counter screen (AID 1259384)
Procedure, shortened: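 Wild-type Hek293 cells, 800/well, 18 h at 37C, then compound with Ro20-1724 for 30 min RT. cAMP by HTRF (cAMP-d2/anti-cAMP cryptate), 1 h RT, fluorescence read. 15 concentrations, triplicates.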

[9] = molecular target: Estrogen receptor (Homo sapiens) (UniProt P03372); experiment: qHTS assay to identify small molecule agonists of the estrogen receptor alpha (ER-alpha) signaling pathway in the presence of an antagonist (AID 1259383); also: top concentration of the series differs between compounds; nearly all actives have a fitted effect of over 15% in size
Procedure, shortened: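 Agonist-mode confirmation in the presence of the ER antagonist ICI-182,780 at 10.0nM final. Breast-derived VM7Luc4E2 reporter cells were exposed to compounds for 22hr, and ERE-driven luciferase was quantified by luminescence.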

[10] = molecular target: Androgen receptor (Homo sapiens) (UniProt P10275); experiment: qHTS assay to identify small molecule agonists of the androgen receptor (AR) signaling pathway in the presence of an antagonist (AID 1259381); also: nearly all actives have a fitted effect of over 15% in size
Procedure, shortened: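 Agonist-mode confirmation screen: human MDA-kb2 cells stably expressing luciferase under an MMTV promoter bearing AR and GR response elements, co-treated with 3.0uM nilutamide (final). Luminescence measured after 16hr compound incubation.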
% is scaled to controls: 0 for no effect and ±100 for the full control effect.

Chain of Estrogen receptor (Homo sapiens) (P03372 whole entry, looked up): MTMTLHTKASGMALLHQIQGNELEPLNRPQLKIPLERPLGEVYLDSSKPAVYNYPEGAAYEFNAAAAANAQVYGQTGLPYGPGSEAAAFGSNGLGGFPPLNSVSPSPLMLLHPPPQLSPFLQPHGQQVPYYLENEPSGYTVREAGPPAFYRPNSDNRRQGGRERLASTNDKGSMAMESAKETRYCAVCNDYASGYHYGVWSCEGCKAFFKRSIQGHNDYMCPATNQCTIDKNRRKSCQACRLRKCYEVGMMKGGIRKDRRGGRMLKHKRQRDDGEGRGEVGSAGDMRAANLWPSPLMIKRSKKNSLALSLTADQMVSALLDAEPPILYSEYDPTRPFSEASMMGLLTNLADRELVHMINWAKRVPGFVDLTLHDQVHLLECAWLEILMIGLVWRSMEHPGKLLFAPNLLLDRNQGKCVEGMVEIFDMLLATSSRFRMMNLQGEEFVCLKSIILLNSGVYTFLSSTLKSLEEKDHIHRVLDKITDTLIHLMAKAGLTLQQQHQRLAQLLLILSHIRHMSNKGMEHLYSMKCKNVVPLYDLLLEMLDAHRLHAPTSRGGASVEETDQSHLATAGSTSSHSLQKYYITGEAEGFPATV
Chain of Estrogen receptor beta (Homo sapiens) (Q92731 whole entry, looked up): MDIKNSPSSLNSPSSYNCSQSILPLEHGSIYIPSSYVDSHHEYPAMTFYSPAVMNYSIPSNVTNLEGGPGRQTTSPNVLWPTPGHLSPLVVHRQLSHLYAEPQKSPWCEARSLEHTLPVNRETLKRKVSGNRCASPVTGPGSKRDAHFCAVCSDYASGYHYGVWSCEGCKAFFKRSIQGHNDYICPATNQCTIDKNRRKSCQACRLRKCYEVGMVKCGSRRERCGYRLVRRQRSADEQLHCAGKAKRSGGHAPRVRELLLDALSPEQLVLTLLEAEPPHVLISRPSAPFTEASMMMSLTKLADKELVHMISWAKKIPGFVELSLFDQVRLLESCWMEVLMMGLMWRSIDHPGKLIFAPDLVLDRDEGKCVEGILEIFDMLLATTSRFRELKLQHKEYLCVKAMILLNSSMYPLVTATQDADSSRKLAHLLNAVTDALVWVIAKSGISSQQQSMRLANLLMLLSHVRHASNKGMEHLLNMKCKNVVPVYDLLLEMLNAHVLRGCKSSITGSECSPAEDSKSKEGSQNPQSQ
Chain of Androgen receptor (Homo sapiens) (P10275 whole entry, looked up): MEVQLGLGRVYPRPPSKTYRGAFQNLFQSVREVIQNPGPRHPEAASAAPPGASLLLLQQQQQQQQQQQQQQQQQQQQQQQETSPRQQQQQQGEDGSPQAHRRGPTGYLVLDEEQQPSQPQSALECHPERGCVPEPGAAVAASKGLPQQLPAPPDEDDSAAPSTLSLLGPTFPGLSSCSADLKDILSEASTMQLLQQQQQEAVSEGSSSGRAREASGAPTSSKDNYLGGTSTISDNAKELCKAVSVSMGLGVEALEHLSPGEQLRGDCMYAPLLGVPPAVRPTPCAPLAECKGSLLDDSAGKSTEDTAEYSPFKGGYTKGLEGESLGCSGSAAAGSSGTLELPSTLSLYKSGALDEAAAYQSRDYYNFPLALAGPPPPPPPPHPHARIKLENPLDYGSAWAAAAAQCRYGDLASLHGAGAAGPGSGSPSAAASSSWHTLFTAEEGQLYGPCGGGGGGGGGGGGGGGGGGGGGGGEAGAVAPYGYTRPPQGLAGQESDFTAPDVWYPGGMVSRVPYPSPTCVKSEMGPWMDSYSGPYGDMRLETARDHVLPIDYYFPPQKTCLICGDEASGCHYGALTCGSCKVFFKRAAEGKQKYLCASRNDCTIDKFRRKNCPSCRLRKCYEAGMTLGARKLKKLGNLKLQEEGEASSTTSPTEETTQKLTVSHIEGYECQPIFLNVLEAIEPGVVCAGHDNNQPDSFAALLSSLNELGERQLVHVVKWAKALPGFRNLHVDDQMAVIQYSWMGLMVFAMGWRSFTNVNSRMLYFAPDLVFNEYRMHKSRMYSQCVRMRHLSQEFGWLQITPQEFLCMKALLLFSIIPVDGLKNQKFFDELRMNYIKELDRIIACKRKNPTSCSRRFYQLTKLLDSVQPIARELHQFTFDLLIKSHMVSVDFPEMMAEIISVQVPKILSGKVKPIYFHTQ

O=C1CCCC(=O)O1
inactive: outcome [1] | Potency [2] | Potency [3] | outcome [4] | Potency [5] | Potency [6] | outcome [7] | outcome [8]

COc1ccc(-c2cc(=O)c3c(O)cc(O[C@@H]4O[C@H](CO[C@@H]5O[C@@H](C)[C@H](O)[C@@H](O)[C@H]5O)[C@@H](O)[C@H](O)[C@H]4O)cc3o2)cc1O
inactive: outcome [1] | Potency [2] | Potency [3] | outcome [4] | Potency [5] | Potency [6] | outcome [7] | outcome [9]

c1ccc2c(c1)ccc1c3ccccc3ccc21
inactive: outcome [1] | Potency [2] | Potency [3] | outcome [4] | Potency [5] | Potency [6] | outcome [7] | outcome [8]

CC(C)CCCCOC(=O)c1ccccc1C(=O)OCCCCC(C)C
inactive: outcome [1] | Potency [2] | Potency [3] | outcome [4] | Potency [5] | Potency [6] | outcome [7]

CCOC(=O)CC(=O)c1ccccc1
inactive: outcome [1] | Potency [2] | Potency [3] | outcome [4] | Potency [5] | Potency [6] | outcome [7] | outcome [9]

COc1ccc(OC)c(Cl)c1
inactive: outcome [1] | Potency [2] | Potency [3] | outcome [4] | Potency [5] | Potency [6] | Potency [10] | outcome [7] | outcome [8]

C[C@H](CCC(=O)O)[C@H]1CC[C@H]2[C@@H]3C(=O)C[C@@H]4CC(=O)CC[C@]4(C)[C@H]3CC(=O)[C@]12C
inactive: outcome [1] | Potency [2] | Potency [3] | outcome [4] | Potency [5] | Potency [6] | outcome [7] | outcome [9] | outcome [8]

C=CCCCCCCCCCCCC
inactive: outcome [1] | Potency [2] | Potency [3] | outcome [4] | Potency [5] | Potency [6] | Potency [10] | outcome [7] | outcome [8]

CC(=O)Nc1ccc(S(=O)(=O)Cl)cc1
inactive: outcome [1] | Potency [2] | Potency [3] | outcome [4] | Potency [5] | Potency [6] | outcome [7]

NS(=O)(=O)c1ccc(NC(=O)CCC(=O)O)cc1
inactive: outcome [1] | Potency [2] | Potency [3] | outcome [4] | Potency [5] | Potency [6] | outcome [7] | outcome [9] | outcome [8]

O=Cc1ccc(Cl)c(Cl)c1
inactive: outcome [1] | Potency [2] | Potency [3] | outcome [4] | Potency [5] | Potency [6] | outcome [7] | outcome [8]

COc1cc(NS(=O)(=O)c2ccc(N)cc2)nc(OC)n1
inactive: outcome [1] | Potency [2] | Potency [3] | Potency [5] | Potency [6] | Potency [10] | outcome [7] | outcome [9]

CC(=O)NCCCCCC(=O)O
inactive: outcome [1] | Potency [2] | Potency [3] | outcome [4] | Potency [5] | outcome [7] | outcome [9] | outcome [8]

Cc1cc(C(C)(C)C)c(O)c(C)c1CC1=NCCN1
inactive: outcome [1] | Potency [2] | Potency [3] | outcome [4] | Potency [5] | Potency [10] | outcome [7] | outcome [8]

COCCc1ccc(OCC2CO2)cc1 (stereo unspecified)
inactive: outcome [1] | Potency [2] | Potency [3] | Potency [5] | Potency [6] | Potency [10] | outcome [7] | outcome [9] | outcome [8]

CC(C)C(=O)OCc1cccc(OC(=O)[C@@H]2N3C(=O)[C@@H](NC(=O)Cc4ccccc4)[C@H]3SC2(C)C)c1
inactive: outcome [1] | Potency [2] | Potency [3] | outcome [4] | Potency [5] | Potency [10] | outcome [7] | outcome [8]

Nc1ncnc(Nc2ccccc2)n1
inactive: outcome [1] | Potency [2] | Potency [3] | outcome [4] | Potency [5] | Potency [6] | outcome [7] | outcome [8]

CCOCCOCCOCC
inactive: outcome [1] | Potency [2] | Potency [3] | outcome [4] | Potency [5] | outcome [7]

CCN(CC)CC(=O)Nc1c(C)cccc1C
inactive: outcome [1] | Potency [2] | Potency [3] | Potency [5] | Potency [6] | Potency [10] | outcome [7] | outcome [8]

NS(=O)(=O)c1cc2c(cc1Cl)CN(C1CCCCC1)C2=O
inactive: outcome [1] | Potency [2] | Potency [3] | Potency [5] | Potency [6] | Potency [10] | outcome [7] | outcome [8]

NCCS
inactive: outcome [1] | Potency [2] | Potency [3] | outcome [4] | Potency [5] | outcome [7]

C=C(C)C(=O)OCCOP(=O)(O)OCCOC(=O)C(=C)C
inactive: outcome [1] | Potency [2] | Potency [3] | outcome [4] | Potency [5] | outcome [7] | outcome [9] | outcome [8]

CC/C=C\CC1=C(C)CCC1=O
inactive: outcome [1] | Potency [2] | Potency [3] | Potency [5] | Potency [6] | Potency [10] | outcome [7] | outcome [8]

N[C@@H](COP(=O)(O)O)C(=O)O
inactive: activity change [1] -1.5% [at 18.9 µM] | activity change, negative = inhibition [2] 28.3% [at 19 µM] | activation [3] 0.272% [at 19 µM] | activity, negative = inhibition [4] 18.6% [at 19 µM] | activity change, negative = cytotoxicity [5] -2.46% [at 19 µM] | activity change, negative = cytotoxicity [6] 5.8% [at 19 µM] | activity change, negative = cytotoxicity [7] 9.58% [at 19 µM] | cAMP activity change [8] 0.501% [at 18.9 µM]

O=C(OCC(COC(=O)c1cccnc1)(COC(=O)c1cccnc1)COC(=O)c1cccnc1)c1cccnc1
inactive: outcome [1] | Potency [2] | Potency [3] | Potency [5] | Potency [6] | Potency [10] | outcome [7] | outcome [9]

O=C(NCCc1c[nH]c2ccccc12)c1cccnc1
inactive: outcome [1] | Potency [2] | Potency [3] | Potency [5] | Potency [6] | Potency [10] | outcome [7] | outcome [9]

CC(C)c1ccc2cc(C(C)C)ccc2c1
inactive: outcome [1] | Potency [2] | Potency [3] | Potency [5] | Potency [6] | Potency [10] | outcome [7]

CC1(C)S[C@@H]2[C@H](N=CN3CCCCCC3)C(=O)N2[C@H]1C(=O)O
inactive: outcome [1] | Potency [2] | Potency [3] | outcome [4] | Potency [5] | outcome [7] | outcome [8]
